The values that follow come from PubChem BioAssay (NCATS).

Results filed as inconclusive are left out. A number with no mark means an inactive call. Active and inactive are the calls of the source. Calls follow the shape of the dose curve; as a rule, active = well fitted curve in the direction sought with a large enough effect; inconclusive = small, poorly fitted or top-dose-only effect, or another doubt; inactive = no such curve, though single readings can be large; an effect the other way counts as inactive or inconclusive.

The target of assay [1] is Rap guanine nucleotide exchange factor 3 (Homo sapiens) (UniProt O95398). The experiment in a line: Confirmatory qHTS for antagonist of cAMP-regulated guanine nucleotide exchange factor 3 (EPAC1) (AID 1645880). Also: nearly all actives have a fitted effect of over 55% in size. Also: potency is read from the fitted curve at half-maximal effect. In a few lines: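 Nucleotide exchange uses 100 nM EPAC1, 250 nM RAP1B-BODIPY-GDP and 50 uM GDP, with compounds in a concentration-titration series. After 5 min at room temperature, fluorescence (480 nm ex/540 nm em) is read every 5 min for 30 min. Data are normalized to control ATA and DMSO.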
(In general: qHTS replaces the single test concentration by a dilution series.)

Assay [2] shares this target. In words: Confirmatory qHTS for agonist of cAMP-regulated guanine nucleotide exchange factor 3 (EPAC1) (AID 1645881).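 Also: EPAC1 catalysed release of BODIPY-GDP from Rap1B seen as fluorescence loss; 100% = effect of cAMP agonist control; nearly all actives have a fitted effect of over 75% in size.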
The target in assay [3] is Rap guanine nucleotide exchange factor 4 (Homo sapiens) (UniProt Q8WZA2). In words: Confirmatory qHTS for agonist of cAMP-regulated guanine nucleotide exchange factor 4 (EPAC2) (AID 1645884).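 Also: nucleotide exchange releases bodipy-GDP from Rap1 and this lowers its fluorescence; % is scaled to controls: 0 for no effect and ±100 for the full control effect; nearly all actives have a fitted effect of over 65% in size.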
For assay [4] the target is unchanged. In words: Confirmatory qHTS for antagonist of cAMP-regulated guanine nucleotide exchange factor 4 (EPAC2) (AID 1645885). Also: nearly all actives have a fitted effect of over 25% in size. Also: potency is read from the fitted curve at half-maximal effect. As to activity change, negative = inhibition: % is scaled to controls: 0 for no effect and ±100 for the full control effect.
The target in assay [5] is Rap guanine nucleotide exchange factor 3 (Homo sapiens) (UniProt O95398). In words: Counterscreen qHTS for antagonist of cAMP-regulated guanine nucleotide exchange factor 3 (EPAC1) (AID 1645888).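 Also: fluorescence loss as bound BODIPY-GDP is released from Rap1B; % of control where 0% means no effect.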 In a few lines:
(§1)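 Rap1B-BODIPY-GDP 250 nM + GDP 50 uM; cpds 7-pt, final 9.74 nM–152 uM (activator mode) or from 7.32 nM upwards (inhibitor mode); RT; FI 480/540 nm at 5 and 30 min, then ± cAMP, reread.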
(A counterscreen serves to expose hits that act by an unwanted route or on another target.)

For assay [6] the target is unchanged. The experiment in a line: Counterscreen qHTS for agonist of cAMP-regulated guanine nucleotide exchange factor 3 (EPAC1) (AID 1645889). Also: nearly all actives have a fitted effect of over 40% in size. Also: potency is read from the fitted curve at half-maximal effect. As to activation: % of control where 0% means no effect. In a few lines:
as §1

Rap guanine nucleotide exchange factor 3 (Homo sapiens), sequence (O95398 whole entry, looked up): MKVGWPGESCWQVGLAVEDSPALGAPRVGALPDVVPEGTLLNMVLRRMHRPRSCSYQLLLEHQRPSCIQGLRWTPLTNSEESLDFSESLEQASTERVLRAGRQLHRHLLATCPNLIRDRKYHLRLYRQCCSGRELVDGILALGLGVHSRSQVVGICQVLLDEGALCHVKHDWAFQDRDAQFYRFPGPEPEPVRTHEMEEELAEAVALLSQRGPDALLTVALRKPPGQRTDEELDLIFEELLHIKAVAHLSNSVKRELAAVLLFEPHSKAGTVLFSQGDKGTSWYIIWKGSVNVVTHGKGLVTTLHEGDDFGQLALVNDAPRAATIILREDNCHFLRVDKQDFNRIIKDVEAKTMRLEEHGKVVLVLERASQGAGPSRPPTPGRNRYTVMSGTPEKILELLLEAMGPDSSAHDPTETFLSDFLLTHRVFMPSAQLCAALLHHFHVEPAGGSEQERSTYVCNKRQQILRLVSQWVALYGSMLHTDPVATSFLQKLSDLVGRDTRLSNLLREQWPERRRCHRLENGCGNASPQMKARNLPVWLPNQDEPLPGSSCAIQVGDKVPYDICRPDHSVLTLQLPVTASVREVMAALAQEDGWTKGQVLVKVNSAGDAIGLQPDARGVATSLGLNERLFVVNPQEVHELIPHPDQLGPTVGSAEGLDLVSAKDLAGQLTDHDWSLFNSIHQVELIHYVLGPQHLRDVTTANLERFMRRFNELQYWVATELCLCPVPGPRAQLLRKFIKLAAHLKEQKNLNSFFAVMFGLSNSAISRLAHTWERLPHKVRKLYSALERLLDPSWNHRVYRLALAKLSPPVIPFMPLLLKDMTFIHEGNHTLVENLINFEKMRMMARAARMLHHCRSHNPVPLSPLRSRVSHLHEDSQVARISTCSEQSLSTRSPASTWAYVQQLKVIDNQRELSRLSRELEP
Rap guanine nucleotide exchange factor 4 (Homo sapiens), sequence (Q8WZA2 whole entry, looked up): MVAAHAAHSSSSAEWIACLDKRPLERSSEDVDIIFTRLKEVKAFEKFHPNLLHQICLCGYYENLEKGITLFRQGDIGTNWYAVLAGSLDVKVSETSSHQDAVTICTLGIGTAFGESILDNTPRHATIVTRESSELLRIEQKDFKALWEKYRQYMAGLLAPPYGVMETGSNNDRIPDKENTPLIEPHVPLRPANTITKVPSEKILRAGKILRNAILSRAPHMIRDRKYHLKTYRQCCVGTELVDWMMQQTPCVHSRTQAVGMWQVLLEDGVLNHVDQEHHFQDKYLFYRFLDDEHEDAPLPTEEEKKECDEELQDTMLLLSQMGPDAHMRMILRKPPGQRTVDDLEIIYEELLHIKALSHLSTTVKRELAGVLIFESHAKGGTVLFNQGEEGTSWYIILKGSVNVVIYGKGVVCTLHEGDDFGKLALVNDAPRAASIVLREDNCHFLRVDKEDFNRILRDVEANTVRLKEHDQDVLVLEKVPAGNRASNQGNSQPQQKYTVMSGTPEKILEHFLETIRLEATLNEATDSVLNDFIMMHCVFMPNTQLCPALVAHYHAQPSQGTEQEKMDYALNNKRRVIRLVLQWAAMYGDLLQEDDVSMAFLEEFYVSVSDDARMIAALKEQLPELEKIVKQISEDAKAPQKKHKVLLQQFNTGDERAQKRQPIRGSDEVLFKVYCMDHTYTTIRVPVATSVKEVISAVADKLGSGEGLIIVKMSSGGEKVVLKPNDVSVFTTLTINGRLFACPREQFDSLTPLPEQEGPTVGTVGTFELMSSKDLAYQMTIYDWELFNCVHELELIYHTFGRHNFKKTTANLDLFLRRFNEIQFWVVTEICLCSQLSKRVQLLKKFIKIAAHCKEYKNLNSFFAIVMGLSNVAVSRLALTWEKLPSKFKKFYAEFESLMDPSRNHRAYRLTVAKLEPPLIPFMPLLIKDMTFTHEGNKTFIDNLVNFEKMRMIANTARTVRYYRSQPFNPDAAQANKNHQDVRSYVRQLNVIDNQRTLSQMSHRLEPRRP

Turning to `CCOc1cc(/C=N/Nc2nc(-c3cccs3)c(NC(C)=O)s2)ccc1O`, the Potency result in assay [1], in assay [2], in assay [3], in assay [4], in assay [5] and in assay [6] was “inactive” each time.

As for `Cc1ccc(CNS(=O)(=O)c2ccc(-n3cnnn3)c(C)c2)cc1`, the Potency entry in assay [1], in assay [2] and in assay [4] was “inactive” throughout. Besides, the activation in assay [3] was 4.56% [at 17.1 µM, percent relative to cAMP agonist control]; in assay [6], 5.31% [at 30.8 µM]. Also, the activity change, negative = inhibition in assay [5] is 3.48% [at 30.8 µM].

For the compound `COc1ccccc1N1CCN(c2ncnc3onc(-c4ccc(F)cc4)c23)CC1`, the Potency result in assay [1], in assay [2], in assay [3], in assay [4], in assay [5] and in assay [6] was “inactive” each time.

As to `CC(=O)c1ccc(N2CCN(C(=O)C3CCCN(S(=O)(=O)c4c(C)[nH]c(=O)[nH]c4=O)C3)CC2)cc1` (centres undefined), the Potency entry in assay [1], in assay [2], in assay [3], in assay [4], in assay [5] and in assay [6] was “inactive” throughout.

Regarding `N#CC1=C(O)C(c2ccccc2)n2c1nc(=O)c1ccccc12` (centres undefined), the Potency entry in assay [1], in assay [2] and in assay [4] was “inactive” each time. Also, the activation in assay [3] was 0.476% [at 17.1 µM, percent relative to cAMP agonist control]; in assay [6], 1.1% [at 30.8 µM]. In addition, in assay [5], the activity change, negative = inhibition is 1.23% [at 30.8 µM].

In the case of `CC(NC(=O)c1cc(S(=O)(=O)N2CCOCC2)ccc1N1CCCC1)c1ccc(Cl)c(Cl)c1` (centres undefined), the Potency entry in assay [1], in assay [2], in assay [3], in assay [4], in assay [5] and in assay [6] was “inactive” each time.

As for `COc1ccc(-c2nnc(SCC(=O)c3ccco3)n2-c2ccccc2)cc1`, the Potency result in assay [1], in assay [2] and in assay [4] was “inactive” throughout. Besides, the activation was 3.77% [at 17.1 µM, percent relative to cAMP agonist control] in assay [3] and 4.19% [at 30.8 µM] in assay [6]. Further, in assay [5], the activity change, negative = inhibition was -13.6% [at 30.8 µM].

In the case of `O=C1Nc2c(Cl)cc(Cl)cc2C1=O`, the Potency entry in assay [1], in assay [2], in assay [3], in assay [4] and in assay [5] was “inactive” throughout. Besides, the Potency in assay [6] was 31.6 µM (active).

As for `C=CCc1c(C)c(C#N)c2nc3ccccc3n2c1N1CCCCC1`, the Potency entry in assay [1], in assay [2], in assay [3], in assay [4], in assay [5] and in assay [6] was “inactive” in each case.

Regarding `Cc1ccc(-c2csc(NC(=O)/C=C/c3ccco3)c2C(=O)O)cc1`, the Potency in assay [1] is 25.1 µM (active). The Potency entry in assay [2] and in assay [4] was “inactive” throughout. For the same compound, the activation was 5.44% [at 17.1 µM, percent relative to cAMP agonist control] in assay [3] and 18.5% [at 30.8 µM] in assay [6]. In addition, the activity change, negative = inhibition in assay [5] is -12.5% [at 30.8 µM].

Take `C/C(=N\NC(=O)c1cc(-c2cccc([N+](=O)[O-])c2)n[nH]1)c1ccccc1O`: in assay [1], the Potency is 26.9 µM (active). The Potency result in assay [2], in assay [3], in assay [4], in assay [5] and in assay [6] was “inactive” in each case.

On to `CCc1cccc2sc(NC(=O)c3ccc(N4C(=O)CCC4=O)cc3)nc12`, for which the Potency result in assay [1], in assay [2], in assay [3], in assay [4], in assay [5] and in assay [6] was “inactive” in each case.

As for `Cc1ccc(NC(=O)COC(=O)Cn2c(C)csc2=O)c([N+](=O)[O-])c1`, the Potency entry in assay [1], in assay [2], in assay [3], in assay [4], in assay [5] and in assay [6] was “inactive” in each case.

Take `CC1(Cc2ccc(Cl)cc2)C(=O)Nc2ccc(-c3cccnc3)cc21` (centres undefined): the Potency entry in assay [1], in assay [2], in assay [3], in assay [4], in assay [5] and in assay [6] was “inactive” throughout.

`CCOc1ccc(C(C(=O)NC2CCCC2)N(C(=O)c2snc(C(N)=O)c2N)C2CCCC2)cc1` (centres undefined): the Potency result in assay [1], in assay [2], in assay [3], in assay [4], in assay [5] and in assay [6] was “inactive” in each case.

Turning to `CSCCC(NS(=O)(=O)c1ccc2c(c1)oc(=O)n2C)C(=O)NC1CCCc2ccccc21` (centres undefined), the Potency entry in assay [1], in assay [2], in assay [3], in assay [4], in assay [5] and in assay [6] was “inactive” each time.

As for `Cc1cc(-c2csc(N)n2)c(C)n1CCC(C)C`, the Potency result in assay [1], in assay [2], in assay [3], in assay [4], in assay [5] and in assay [6] was “inactive” in each case.

As for `CCCCNC(=O)c1ccc2nc(-c3ccco3)c(-c3ccco3)nc2c1`, the Potency in assay [1] was 7.94 µM (active). In addition, the Potency result in assay [2] and in assay [4] was “inactive” each time. In addition, the activation in assay [3] is 3.07% [at 17.1 µM, percent relative to cAMP agonist control]; in assay [6] it was 11.8% [at 30.8 µM]. In addition, in assay [5], the activity change, negative = inhibition is -2.83% [at 30.8 µM].

In the case of `COC(=O)c1cn(C(=O)c2cc(OC)c(OC)c(OC)c2)c2ccccc12`, the Potency entry in assay [1], in assay [2], in assay [3], in assay [4], in assay [5] and in assay [6] was “inactive” in each case.

In the case of `C/C(=N\NC(=O)C1CC1)c1cccs1`, the Potency result in assay [1], in assay [2], in assay [3], in assay [4], in assay [5] and in assay [6] was “inactive” in each case.

For `O=C(COc1ccccc1Cl)Nc1cccc(S(=O)(=O)NC2=NCCCCC2)c1`, the Potency result in assay [1], in assay [2], in assay [3], in assay [4], in assay [5] and in assay [6] was “inactive” in each case.

`COc1ccc(/C=C/C(=O)NC2CCS(=O)(=O)C2)cc1` (centres undefined): the Potency entry in assay [1], in assay [2], in assay [3], in assay [4], in assay [5] and in assay [6] was “inactive” each time.

On to `Cc1ccccc1OCc1nc2ccccc2n1Cc1ccccc1Cl`, for which the Potency result in assay [1], in assay [2], in assay [3], in assay [4], in assay [5] and in assay [6] was “inactive” in each case.

On to `CN(C)c1ccc(/C=C/c2nc3ccccc3c(=O)n2-c2ccc(C(=O)O)cc2)cc1`, for which the Potency in assay [1] was 75.7 µM (active); in assay [4] it was 67.5 µM (active); in assay [6], 39.8 µM (active). For the same compound, the Potency entry in assay [2], in assay [3] and in assay [5] was “inactive” each time.

Turning to `O=C(COC(=O)Cc1ccc(Cl)cc1)Nc1ccc2[nH]c(=O)[nH]c2c1`, the Potency result in assay [1], in assay [2] and in assay [4] was “inactive” throughout. For the same compound, the activation is -3.41% [at 17.1 µM, percent relative to cAMP agonist control] in assay [3] and -0.761% [at 30.8 µM] in assay [6]. The activity change, negative = inhibition in assay [5] was -14.8% [at 30.8 µM].

Take `COc1cc(/C=C2\SC(=S)N(C(C(=O)O)c3ccccc3)C2=O)ccc1O` (centres undefined): the Potency in assay [1] is 47.8 µM (active); in assay [4], 42.6 µM (active). Besides, the Potency result in assay [2], in assay [3], in assay [5] and in assay [6] was “inactive” in each case.

As for `COc1ccc(/C=C/C(=O)c2ccncc2)c2ccccc12`, the Potency result in assay [1], in assay [2] and in assay [4] was “inactive” throughout. In addition, the activation is -6.66% [at 17.1 µM, percent relative to cAMP agonist control] in assay [3] and 15.3% [at 30.8 µM] in assay [6]. In addition, in assay [5], the activity change, negative = inhibition was -0.831% [at 30.8 µM].

Take `CC(=O)c1c(C(C)=O)c(C)n(-c2nc(-c3ccccc3)c(C)s2)c1C`: the Potency entry in assay [1], in assay [2], in assay [3], in assay [4], in assay [5] and in assay [6] was “inactive” in each case.

Take `O=C(N[C@@H](Cc1c[nH]c2ccccc12)C(=O)O)OCC1c2ccccc2-c2ccccc21`: the Potency entry in assay [1], in assay [2], in assay [3], in assay [4], in assay [5] and in assay [6] was “inactive” each time.

Turning to `CC(C)CC1C(=O)N(Cc2cn(CCC3OCCCO3)nn2)CCS(=O)(=O)N1Cc1ccc(-c2ccccc2)cc1` (centres undefined), the Potency entry in assay [1], in assay [2], in assay [3], in assay [4], in assay [5] and in assay [6] was “inactive” throughout.

Regarding `CC(C)(C)c1nc(-c2ccccc2)nc2c1OCCC2`, the Potency entry in assay [1], in assay [2], in assay [3], in assay [4], in assay [5] and in assay [6] was “inactive” in each case.

In the case of `CN(C)C(=S)Oc1ccccc1-c1ccccc1OC(=S)N(C)C`, the Potency entry in assay [1], in assay [2], in assay [3], in assay [4], in assay [5] and in assay [6] was “inactive” throughout.

On to `COc1cc(Cl)c(C)cc1NC(=O)c1ccc(CN2C(=O)CCn3nc(C)cc32)cc1`, for which the Potency result in assay [1], in assay [2], in assay [3], in assay [4], in assay [5] and in assay [6] was “inactive” throughout.

`COc1ccc(C2c3c(ncn(CCCO)c3=N)Oc3ccc4ccccc4c32)cc1` (centres undefined): the Potency entry in assay [1], in assay [2] and in assay [4] was “inactive” each time. Further, the activation in assay [3] was 3.99% [at 17.1 µM, percent relative to cAMP agonist control]; in assay [6], 22.2% [at 30.8 µM]. Further, the activity change, negative = inhibition in assay [5] was 0.394% [at 30.8 µM].
